Experimental data published in PubChem BioAssay (Tox21).
Inconclusive results are not listed. Active and inactive are the calls of the source. Calls follow the shape of the dose curve; as a rule, active = well fitted curve in the direction sought with a large enough effect in the repeat runs; inconclusive = weak or mixed curves; inactive = no such curve, though single readings can be large; an effect the other way counts as inactive or inconclusive.

Test: qHTS assay to identify small molecule agonists of the retinoic acid receptor (RAR) signaling pathway (AID 1159553)
Conditions: C3RL4 RARE luciferase reporter, agonist, 6 h; activation: at 73.3 µM (top of the series)
Outline: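 C3RL4 RARE-luciferase cells were seeded at 1,000/well and grown overnight at 37 C, then exposed to compounds for 6 hr at 37 C, 5% CO2. Luciferase reagent was added and luminescence was read after 30 min at room temperature.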
% is scaled to controls: 0 for no effect and ±100 for the full control effect.

Structure (SMILES)	activation
CC(=O)N(CC(O)CO)c1c(I)c(C(=O)NCC(O)CO)c(I)c(C(=O)NCC(O)CO)c1I (stereo unspecified)	0.408% (inactive)
C[Si]1(C)N[Si](C)(C)N[Si](C)(C)N1	-0.613% (inactive)
CCCCOC(=O)C(C)OC(=O)CCC (stereo unspecified)	0.0698% (inactive)

Test: qHTS assay to identify small molecule antagonists of the estrogen related receptor (ERR) signaling pathway from Tox21 library - cell viability counter screen (AID 1224834); also: nearly all actives have a fitted effect of over 30% in size
Conditions: ERR reporter cells viability, CellTiter-Fluor, 17.5 h; series mostly up to 92.4 µM; viability change, negative = cytotoxic: at the top concentration
Outline: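 ERR reporter cells, 2,000 per well, rested 6 h, then exposed to compound in DMSO for 17.5 hours at 37 C. Viability read as fluorescence after 30 min with CellTiter-Fluor.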

Structure (SMILES)	viability change, negative = cytotoxic
BrC/C=C/CBr	0.661% [at 19 µM] (inactive)
CC(=O)Nc1ncc([N+](=O)[O-])s1	-10.4% [at 42.5 µM] (inactive)
O=C(COCCOCCOCC(=O)Nc1c(I)cc(I)c(C(=O)O)c1I)Nc1c(I)cc(I)c(C(=O)O)c1I	1.09% [at 42.5 µM] (inactive)
CC(=O)OC(C)(C)Cc1ccccc1	3.13% (inactive)
CCCCCCCCOC(C)=O	2.26% (inactive)
CC(C)(c1ccc(Oc2ccc3c(c2)C(=O)OC3=O)cc1)c1ccc(Oc2ccc3c(c2)C(=O)OC3=O)cc1	-0.329% (inactive)
C=CC(C)(O)CC/C=C(\C)CC (stereo unspecified)	6.18% (inactive)
FC(F)(F)/C(=N\OCC1OCCO1)c1ccc(Cl)cc1	0.418% (inactive)
CC(Cl)COP(=O)(OCC(C)Cl)OCC(C)Cl (stereo unspecified)	2.02% (inactive)
C=C(C)C(=O)OCCCCCCOC(=O)C(=C)C	-9.73% (inactive)
O=C(O)CCNC(=O)c1ccccc1	4.61% [at 42.5 µM] (inactive)
CCCOCCOCCOCCO	-3.73% (inactive)
COCC(=O)Nc1c(I)c(C(=O)NCC(O)CO)c(I)c(C(=O)N(C)CC(O)CO)c1I (stereo unspecified)	0.794% [at 42.5 µM] (inactive)
O=C(O)/C=C/c1ccccc1	0.477% (inactive)
Cc1oc(=O)oc1CN1CCN(c2cc3c(cc2F)c(=O)c(C(=O)O)c2n3C(C)S2)CC1 (stereo unspecified)	2.64% [at 42.5 µM] (inactive)
Cc1ccc(C(=O)C(=O)O)cc1C	2.41% [at 42.5 µM] (inactive)
CCCCCCCCCCCCCCCCI	1.65% [at 19 µM] (inactive)
N#CCCOCCOCCC#N	8.51% (inactive)
C=CCOc1c(Br)cc(Br)cc1Br	0.104% (inactive)

Structure (SMILES)	viability change, negative = cytotoxic
SCCSCCS	2.74% (inactive)
CC1CCC(C(C)(C)S)C(=O)C1 (stereo unspecified)	-6.9% (inactive)
CCOC(=O)C(C)(C)C	5.69% (inactive)
CC(C)COC(=O)CC(C(=O)OCC(C)C)S(=O)(=O)O (stereo unspecified)	3.67% (inactive)
CCCCC[Si](OCC)(OCC)OCC	-1.61% (inactive)
CCC(=O)c1ccc(O)cc1	4.14% [at 42.5 µM] (inactive)
CCOC(=O)CCc1ccccc1	-0.22% (inactive)
CCC(C)N (stereo unspecified)	1.86% (inactive)
CCCCC(=O)N(C)C	1.43% (inactive)
CCCC(C)CC (stereo unspecified)	4.25% (inactive)
CCOC(=O)C(=O)c1csc(NC=O)n1	3.09% [at 42.5 µM] (inactive)
CN(C)CCOCCN(C)CCO	-1.74% (inactive)
COc1ccc(/C=N/NC(=O)c2ccncc2)cc1OC	6.38% [at 42.5 µM] (inactive)
C=CCOC(=O)c1ccc(C(=O)OCC=C)c(C(=O)OCC=C)c1	5.83% (inactive)
CC(=O)/C=C/c1ccco1	-6.15% (inactive)
CC(=O)N(CC(O)CO)c1c(I)c(C(=O)NCC(O)CO)c(I)c(C(=O)NCC(O)CO)c1I (stereo unspecified)	3.91% [at 42.5 µM] (inactive)
C[Si]1(C)N[Si](C)(C)N[Si](C)(C)N1	5.67% (inactive)
CCCCOC(=O)C(C)OC(=O)CCC (stereo unspecified)	9.07% (inactive)
O=C1OC(=O)c2ccccc21	3.78% (inactive)
